The record followed here is the supplement of paper PMC6607015.

Counter-ions that a name gives are not always drawn.

Common to all, as to conditions: compound concentration in added solution (µM; 5 µl added to 20 µl cells): 10; 18 h
For experiment [1], the system named is A431. Description: LBPA endosome anti-LBPA integrated intensity (sum per cell), Z-score; higher = more LBPA staining. The gist of the method:
(§1)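 Reported values are Z-scores from AcuityXpress normalisation of per-cell integrated LBPA or filipin staining. HeLa MZ or A431 cells (3,500/well in 20 µl) were seeded onto 5 µl of 10 µM compound solution in duplicate 384-well plates, incubated 18 h, fixed in 4% PFA, stained and imaged at 20×. MetaXpress segmentation measured the intensity over the whole cell or within LBPA endosomes.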

For experiment [2], the system named is HeLa MZ. The experiment is described as above. The method in brief:
as §1

In experiment [3] the test system is A431. The experiment is described as follows: whole-cell filipin (free cholesterol) integrated intensity, Z-score; higher = more cholesterol staining. The method in brief:
as §1

Experiment [4] relates to HeLa MZ. The description is as above. The gist of the method: as §1
Experiment [5] deals with A431. The experiment is described as follows: filipin (cholesterol) integrated intensity within LBPA endosomes, Z-score; higher = more cholesterol in LBPA endosomes. The method in brief: as §1
Experiment [6] relates to HeLa MZ. Described as above. The gist of the method:
as §1

Take `CCOC(=O)C1=C(COCCN)NC(C)=C(C(=O)OC)C1c1ccccc1Cl` (stereo not drawn) [Amlodipine]: the “LBPA endosome anti-LBPA integrated intensity (z-score)” value with A431 [1] turned out to be 1.97; with HeLa MZ [2] it was 0.223. For the same compound, the “whole-cell filipin (z-score)” value with A431 [3] was found to be 0.774; in the experiment on HeLa MZ [4], 0.736. Besides, the “filipin (z-score)” value in the experiment on A431 [5] was 2.32; in the experiment on HeLa MZ [6], 1.8.
Take `CCCCN(CCCC)CCCOC(=O)c1ccc(N)cc1` [Butacaine]: the “LBPA endosome anti-LBPA integrated intensity (z-score)” value is 1.72 with A431 [1] and 1.93 in the experiment on HeLa MZ [2]. The “whole-cell filipin (z-score)” value in the experiment with A431 [3] is -0.324; in the experiment on HeLa MZ [4], -0.451. Moreover, the “filipin (z-score)” value is 0.0505 in the experiment with A431 [5] and 0.307 with HeLa MZ [6].
With `CCN(CC)CCNC(=O)COc1ccc(OC)cc1` [Mefexamide hydrochloride], the results for the “LBPA endosome anti-LBPA integrated intensity (z-score)” value in the experiment on A431 [1] and with HeLa MZ [2] were -0.352 and 0.346, respectively. In addition, the “whole-cell filipin (z-score)” value in the experiment on A431 [3] was -0.627; in the experiment on HeLa MZ [4], -0.811. The entries for the “filipin (z-score)” value in the experiment on A431 [5] and in the experiment with HeLa MZ [6] were -0.519 and -0.36, respectively.
Turning to `CCN(CC)C(=O)/C(C#N)=C/c1cc(O)c(O)c([N+](=O)[O-])c1` [Entacapone], the figures for the “LBPA endosome anti-LBPA integrated intensity (z-score)” value in the experiment with A431 [1] and with HeLa MZ [2] were -0.554 and -0.84, respectively. The “whole-cell filipin (z-score)” value was -0.719 with A431 [3] and 0.0172 in the experiment with HeLa MZ [4]. Further, the “filipin (z-score)” value is -0.479 with A431 [5] and -0.52 in the experiment with HeLa MZ [6].
Turning to `COc1cc(NC(C)CCCN)c2ncccc2c1` (stereo not drawn) [Primaquine diphosphate], the “LBPA endosome anti-LBPA integrated intensity (z-score)” value in the experiment on A431 [1] was -0.0886; in the experiment on HeLa MZ [2], 0.528. In addition, the entries for the “whole-cell filipin (z-score)” value with A431 [3] and in the experiment on HeLa MZ [4] were -0.291 and -0.377, respectively. Further, the “filipin (z-score)” value in the experiment on A431 [5] was -0.187; in the experiment with HeLa MZ [6] it was 0.116.
On to `C[C@]12CCC(=O)C=C1CC[C@@H]1[C@@H]2C(=O)C[C@@]2(C)[C@H]1CC[C@]2(O)C(=O)CO` [Cortisone], for which the “LBPA endosome anti-LBPA integrated intensity (z-score)” value in the experiment on A431 [1] is -0.412; in the experiment on HeLa MZ [2] it was 0.126. Besides, the “whole-cell filipin (z-score)” value in the experiment on A431 [3] was -0.734; with HeLa MZ [4], -0.61. Moreover, the “filipin (z-score)” value in the experiment on A431 [5] was -0.464; with HeLa MZ [6] it was -0.486.
With `O=c1cc(-c2ccc(O)c(O)c2)oc2cc(O)cc(O)c12` [Luteolin], the “LBPA endosome anti-LBPA integrated intensity (z-score)” value in the experiment with A431 [1] was -0.401; in the experiment with HeLa MZ [2], 0.459. The results for the “whole-cell filipin (z-score)” value with A431 [3] and with HeLa MZ [4] were -0.523 and -0.0366, respectively. The “filipin (z-score)” value was -0.468 with A431 [5] and -0.425 with HeLa MZ [6].
As for `CCCCC1C(=O)N(c2ccccc2)N(c2ccccc2)C1=O` [Phenylbutazone], the “LBPA endosome anti-LBPA integrated intensity (z-score)” value in the experiment on A431 [1] is -0.242; with HeLa MZ [2] it was 0.571. The “whole-cell filipin (z-score)” value is -0.047 with A431 [3] and 0.231 in the experiment on HeLa MZ [4]. Also, the “filipin (z-score)” value with A431 [5] was -0.314; in the experiment with HeLa MZ [6] it was -0.301.
Take `CCN[C@H]1CN(CCCOC)S(=O)(=O)c2sc(S(N)(=O)=O)cc21` [Brinzolamide]: the “LBPA endosome anti-LBPA integrated intensity (z-score)” value in the experiment on A431 [1] was -0.542; in the experiment with HeLa MZ [2], -0.00126. For the same compound, the “whole-cell filipin (z-score)” value in the experiment on A431 [3] was -0.549; with HeLa MZ [4] it was -0.378. The results for the “filipin (z-score)” value in the experiment with A431 [5] and with HeLa MZ [6] were -0.517 and -0.377, respectively.
For the compound `O=C(CCCN1CCC(O)(c2ccc(Br)cc2)CC1)c1ccc(F)cc1` [Bromperidol], the figures for the “LBPA endosome anti-LBPA integrated intensity (z-score)” value in the experiment with A431 [1] and in the experiment with HeLa MZ [2] were 2.59 and 2.09, respectively. Moreover, the “whole-cell filipin (z-score)” value is 1.76 in the experiment on A431 [3] and 1.12 in the experiment with HeLa MZ [4]. In addition, the “filipin (z-score)” value in the experiment on A431 [5] was 2.09; with HeLa MZ [6], 1.82.
Consider `CCN(CC)CCc1nc(-c2ccccc2)no1` [Oxalamine citrate salt], for which the results for the “LBPA endosome anti-LBPA integrated intensity (z-score)” value with A431 [1] and in the experiment on HeLa MZ [2] were -0.387 and 0.162, respectively. Moreover, the “whole-cell filipin (z-score)” value was -0.277 with A431 [3] and -0.546 in the experiment on HeLa MZ [4]. The “filipin (z-score)” value with A431 [5] was -0.442; in the experiment with HeLa MZ [6] it was -0.374.
Regarding `CN1CCc2cccc3c2[C@H]1Cc1ccc(O)c(O)c1-3` [R(-) Apomorphine hydrochloride hemihydrate], the “LBPA endosome anti-LBPA integrated intensity (z-score)” value worked out at 2.19 with A431 [1] and 0.867 with HeLa MZ [2]. The “whole-cell filipin (z-score)” value is -0.55 in the experiment on A431 [3] and -1.57 in the experiment on HeLa MZ [4]. The figures for the “filipin (z-score)” value in the experiment with A431 [5] and in the experiment on HeLa MZ [6] were 0.31 and -0.107, respectively.
Take `CC(=O)N(CC(C)C(=O)O)c1c(I)cc(I)c(N)c1I` (stereo not drawn) [Iocetamic acid]: the figures for the “LBPA endosome anti-LBPA integrated intensity (z-score)” value in the experiment with A431 [1] and in the experiment on HeLa MZ [2] were -0.0668 and -0.0236, respectively. Moreover, the results for the “whole-cell filipin (z-score)” value in the experiment on A431 [3] and with HeLa MZ [4] were -0.0512 and 0.178, respectively. Moreover, the entries for the “filipin (z-score)” value in the experiment with A431 [5] and in the experiment on HeLa MZ [6] were -0.262 and -0.476, respectively.
